Out of some 280,000 compounds screened, about 180 (0.064%) were called active. Many of the other results were omitted from the sample, so actives are more common in it than they were. Unmarked numbers belong to inactive results. The call rests on the fitted dose curve; in most records, active means well fitted inhibition curve with a large enough effect; inconclusive means small, poorly fitted or top-dose-only effect, or effect the other way; inactive means flat fitted curve, though single readings scatter.
Biological target: Thyroid hormone receptor beta (Homo sapiens) (UniProt P10828)
Sequence (P10828 whole entry, looked up): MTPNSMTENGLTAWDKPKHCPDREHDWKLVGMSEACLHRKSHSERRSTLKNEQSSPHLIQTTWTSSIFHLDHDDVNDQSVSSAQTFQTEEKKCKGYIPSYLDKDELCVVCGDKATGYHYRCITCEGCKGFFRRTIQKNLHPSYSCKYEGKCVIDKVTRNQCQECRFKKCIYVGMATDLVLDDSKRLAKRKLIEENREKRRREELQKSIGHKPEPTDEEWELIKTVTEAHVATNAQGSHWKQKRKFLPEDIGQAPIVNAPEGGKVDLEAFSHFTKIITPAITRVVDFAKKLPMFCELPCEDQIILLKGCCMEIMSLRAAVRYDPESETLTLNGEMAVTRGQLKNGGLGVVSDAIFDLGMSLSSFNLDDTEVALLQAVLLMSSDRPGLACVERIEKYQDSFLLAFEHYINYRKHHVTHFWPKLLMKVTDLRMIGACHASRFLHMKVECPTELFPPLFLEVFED
Test: qHTS for Inhibitors of the Interaction of Thyroid Hormone Receptor and Steroid Receptor Coregulator 2; further: nearly all actives have a fitted effect of over 50% in size;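 on activity change, negative = inhibition: plate controls were bound peptide for no effect and peptide without receptor for full effect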
Conditions: TRbeta-SRC2 peptide binding, fluorescence polarization, receptor liganded with 1 µM T3; series mostly up to 106 µM; activity change, negative = inhibition: at the top concentration
Excerpt: NIH Molecular Libraries Probe Production Network [MLPCN]
NIH Chemical Genomics Center [NCGC]
Assay Provider: R. Kip Guy, St. Jude Children's Research Hospital
Thyroid receptor (TR) regulates many homeostatic processes including basal metabolism, cardiovascular function, body weight, and lipid trafficking. TR modulators are potential therapeutics for obesity and hyperlipidemias but current thyroid analogs have undesirable side effects, particularly cardiac stimulation. To identify inhibitors that specifically prevent the interaction of TR with the steroid receptor coregulator 2 (SRC2), a fluorescence polarization assay was screened. This assay detects interaction of the ligand-binding domain of human TRb with a Texas Red labeled SRC2 peptide, corresponding to a 20 amino acid region of the nuclear receptor interaction domain (Arnold et al., 2006). Small molecule inhibitors that block the interaction of TR and SRC2 are detected by a decrease in fluorescence polarization.
Arnold, L. A.; Estebanez-Perpina, E.; Togashi, M.; Shelat, A.; Ocasio, C. A.; McReynolds, A. C.; Nguyen, P.; Baxter, J. D.; Fletterick, R. J.; Webb, P.; Guy, R. K. A high-throughput screening method to identify small molecule inhibitors of thyroid hormone receptor coactivator binding. Sci STKE 2006, p 13.
NCGC Assay Protocol Summary:
For screening, 5 uL/well 0.6 uM TRb and 20 nM SRC2 Texas Red in protein buffer (20mM Tris hydrochloride, 100mM NaCl, 10% glycerol, 1mM EDTA, 0.01% NP-40, 1mM DTT, 1uM T3 and 5% DMSO) was dispensed into black solid 1536-well plates (Grenier) using a solenoid-based dispenser. Following transfer of 23 nL compound or DMSO vehicle by a pin tool, the plates were centrifuged 15 s at 1000 RPM and incubated 5 hr at ambient temperature. The plates were read by an Envision (Perkin Elmer) to detect fluorescence polarization of SRC2 Texas Red (555 nm excitation and 632 nm emission). Data were normalized to unbound (all components except TRb) and bound SRC2 Texas Red controls. In this assay, we provide % activity data for each concentration as well as potencies for the active compounds.
Keywords: NIH Roadmap, MLPCN, MLI, MLSMR, qHTS, NCGC, qHTS, thyroid hormone receptor, steroid receptor coactivator, fluorescence polarization
Potency means the concentration at half of the fitted maximal effect.

Row | SMILES | activity change, negative = inhibition | Potency
1 | CCOc1cccc(CC(=O)N2CCc3c([nH]c4ccccc34)C2c2ccc(OC)cc2)c1OCC (stereo not given) | -4.13% | 
2 | CCN(CC)c1ccc(NS(=O)(=O)c2cc(-c3cc(C)no3)ccc2C)c(C)c1 | 7.58% | 
3 | O=c1cc(CSc2ncn[nH]2)[nH]c2ccc(F)cc12 | -0.923% | 
4 | CCOC(=O)c1ccc(NC(=O)c2c(NCc3cccs3)sc3c2CCCC3)cc1 | 2.18% | 
5 | COc1ccc(Nc2ncc(C(=O)Nc3cc(C)ccc3OC)c3ccccc23)cc1 | 3.62% | 
6 | CC1CCN(S(=O)(=O)c2ccc3c(ccn3CCC(=O)NCc3ccc(N(C)C)cc3)c2)CC1 | 5.16% | 
7 | CC1(C)C(=O)N(Cl)C(=O)N1Cl | 4.76% [at 201 µM] | 
8 | Cc1ccc(OCC(=O)Nc2ccc(Cl)c(-c3nc4ccccc4[nH]3)c2)cc1C | 11.7% | 
9 | Cc1cc(C)c(N)c(Cl)c1 | 2.23% [at 201 µM] | 
10 | CCOc1ccc(-c2cc(C)n3nc(C(=O)Nc4ccc(C)c(C)c4)cc3n2)cc1 | 3.95% | 
11 | CC(C)CCCCCOC(=O)CS | 3.95% [at 201 µM] | 
12 | Cc1ccc(-c2nc3ccccn3c2Nc2c(C)cccc2C)o1 | 2.13% | 
13 | CCc1ccc(NC(=O)c2sc3nc4c(cc3c2N)CN(CC)CC4)cc1 | 4.82% | 
14 | Cc1ccccc1OCc1ccc(-c2nc(C#N)c(N3CCCCC3)o2)o1 | 0.495% | 
15 | CC(C)c1ccc(NC(=O)c2ccc(Cn3nc(N4CCN(c5ccccc5)CC4)ccc3=O)o2)cc1 | 0.615% | 
16 | CC(C)c1ccc(OCC(=O)N(Cc2ccc(N(C)C)cc2)C2CCS(=O)(=O)C2)cc1 (stereo not given) | 1.18% | 
17 | Cc1ccccc1CS(=O)(=O)CC1Nc2ccc(C(=O)NCc3ccc(Cl)cc3)cc2NC1=O (stereo not given) | -3.54% | 
18 | COc1ccc(N2CCN(c3cc(C)nc4nncn34)CC2)cc1 | 2.01% | 
19 | O=C(NCc1ccc(F)cc1)c1ccc2nc(N3CCCCC3)sc2c1 | 3.71% | 
20 | COc1cccc(CNC(=O)CCC(=O)N2CC3CCCN3c3ccccc32)c1 (stereo not given) | 3.45% | 
21 | Cc1cc(C)c(NC(=O)CN2C(=O)c3cccnc3Oc3ccc(Cl)cc32)c(C)c1 | 0.211% | 
22 | O=C(Nc1nc2c(s1)CCCC2)c1ccccc1F | -5.58% | 
23 | CN(CC(=O)Nc1ccccc1F)S(=O)(=O)c1ccc2c(c1)c(=O)n(C)c(=O)n2C | 2.82% | 
24 | CCCCCCCCCCCCCCCC | 3.03% [at 201 µM] | 
25 | CCOc1cccc2c1N[C@@H](c1ccc(C(=O)O)cc1)[C@H]1CC=C[C@@H]21 | 14.7% | 

Row | SMILES | activity change, negative = inhibition | Potency
26 | COc1c(O)c2c(=O)cc(OC)c3c4c(OC)cc(=O)c5c(O)c(OC)c6c(c(c1C[C@@](C)(O)[C@H]6C(C)=O)c23)c54 |  | 35.5 µM (active)
27 | CCOc1ccc(S(=O)(=O)Nc2ccc3oc4c(c3c2)CC(C)CC4)cc1 (stereo not given) | 6.9% | 
28 | Cc1ccc(CCNC(=O)c2ccc3c(c2)N(Cc2cc(C)ccc2C)C(=O)c2ccccc2S3=O)cc1 (stereo not given) | 0.82% | 
29 | COc1ccccc1N1CCN(C(CNC(=O)C(=O)NCc2ccc(C)cc2)c2cccnc2)CC1 (stereo not given) | -1.91% | 
30 | C[Si](C)(C)N[Si](C)(C)C | 2.92% [at 201 µM] | 
31 | CCc1c(C(=O)O)c(=O)cnn1-c1ccc(Cl)cc1 | -9.72% [at 201 µM] | 
32 | CC(=O)Nc1ccc(NC(=O)c2cc3sccc3n2Cc2ccc(F)cc2)cc1 | -11.5% [at 53 µM] | 
33 | O=C(N/N=C/c1c(Cl)[nH]c2ccccc12)c1sc2ccccc2c1Cl | 0.527% | 
34 | COc1ccc(CCNC(=O)c2ccc(CSCc3ccc(C)cc3)o2)cc1OC | -6.17% | 
35 | CCOC(=O)Cn1c(=O)n(-c2ccccc2OC)c2nc(-c3cccc(F)c3)nc(C(N)=O)c21 | 4.92% | 
36 | CCCn1c2ccccc2c2cnn(CC(=O)NCC3CCN(Cc4ccc(C)cc4)CC3)c(=O)c21 | 0.484% | 
37 | CN1CCN(c2oc(-c3ccc(COc4ccc(Cl)cc4)o3)nc2C#N)CC1 | -3.91% | 
38 | CCc1cccc(NC(=O)CN(C)S(=O)(=O)c2ccc3[nH]c4c(c3c2)CCCC4)c1 | -2.3% | 
39 | Cc1cc(C)cc(NC(=O)CSc2oc(-c3ccccc3)nc2S(=O)(=O)c2ccc(Cl)cc2)c1 | 3.51% | 
40 | Cc1ccc(-c2nc(SCc3ccc(Br)cc3)n3[nH]c(=O)cc3n2)cc1 | -0.18% | 
41 | CCN(CC)S(=O)(=O)c1nnc(NC(=O)COc2ccccc2Cl)s1 | 6.08% | 
42 | Oc1ccc(N=Cc2sc3ccccc3c2Cl)cc1 |  | 14.1 µM (active)
43 | Cc1ccc(O)c(NC(=O)CCS(=O)(=O)c2nc(-c3ccc4c(c3)OCO4)cc(C(F)(F)F)n2)c1 | 0.6% | 
44 | O=C(CCOc1ccccc1)N(Cc1cccnc1)c1nc2ccc(Cl)cc2s1 | -8.93% | 
45 | CCOc1ccccc1NC(=O)Cn1c2ncccc2c(=O)n1-c1ccc(C)c(C)c1 | -4.71% | 
46 | Cc1ccc(N)c(S(=O)(=O)O)c1 | 2.84% [at 201 µM] | 
47 | Cc1ccc(C2c3[nH]c4ccccc4c3CCN2C(=O)c2cccc(C)c2)cc1 (stereo not given) | 7.69% | 
48 | CC1Cc2cc(S(=O)(=O)CCC(=O)NCc3ccc(Cl)cc3)ccc2N1C(=O)C1CC1 (stereo not given) | 0.303% | 
49 | CC(=O)c1ccc(NC(=O)CSc2c(C(C)C)cnc3c2c(=O)n(C)c(=O)n3C)cc1 | 4.88% | 
50 | CCCn1c(NCc2ccc(N(CC)CC)cc2)nc2ccccc21 | 5.29% | 
